Screening results (PubChem BioAssay)
hDAT+cocaine: changed hDAT dopamine uptake under cocaine IC80, either direction, primary screen, cocaine antagonist project, cell-based, LLC-PK1 hDAT, [14C]-dopamine uptake, MLSMR. Sodium-dependent dopamine transporter (Homo sapiens), Q01959. LLC-PK1 hDAT cells, [14C]-dopamine uptake with cocaine IC80; actives deviate in either direction. B-score at 10 µM. 110,000 compounds, 1.3% hits. AID 449768, 2010;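 active = Z score or B-score, a plate-position-corrected score, falls beyond the plate's 99.7% confidence bounds, in either direction; inactive = both scores lie inside the 99.7% bounds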
D1 mod: D1 CRE-luciferase signal change, two-sided – cell-based, HEK293 D1, dopamine EC30, D1 allosteric modulator project, primary screen | dopamine EC30 potentiation; actives deviate in either direction | B-score at 10 µM | 58,000 compounds, 5.9% hits | D(1A) dopamine receptor (Homo sapiens), P21728 | AID 641, 2007;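 active = luminescence count or its row- and column-corrected plate score outside the 99.7% band of the plate's sample wells, on either side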
Target sequence (P21728 whole entry, looked up): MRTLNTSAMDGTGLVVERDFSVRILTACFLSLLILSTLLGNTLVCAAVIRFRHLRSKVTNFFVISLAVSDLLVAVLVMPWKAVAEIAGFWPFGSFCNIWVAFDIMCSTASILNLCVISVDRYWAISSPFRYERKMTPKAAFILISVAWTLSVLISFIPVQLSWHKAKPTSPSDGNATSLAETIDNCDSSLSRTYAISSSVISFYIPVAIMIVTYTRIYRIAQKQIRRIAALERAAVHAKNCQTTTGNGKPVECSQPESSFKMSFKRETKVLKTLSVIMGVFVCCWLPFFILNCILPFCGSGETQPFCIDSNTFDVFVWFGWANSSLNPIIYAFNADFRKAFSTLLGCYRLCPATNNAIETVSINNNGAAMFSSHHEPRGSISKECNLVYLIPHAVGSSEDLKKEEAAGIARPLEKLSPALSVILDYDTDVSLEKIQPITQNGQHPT
EphB4 ephrin blk: EphB4-ephrin-B2 interaction antagonists, primary screen, biochemical, TNYL-RAW peptide probe, fluorescence polarization. Ephrin type-B receptor 4 (Homo sapiens), P54760. EphB4 LBD / TNYL-RAW-Alexa532 peptide. inhibition, % at 7 µM. 97,000 compounds, 0.15% hits. AID 720, 2007;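 active = inhibition above the screen-wide mean inhibition plus 3 SD, cut at about 15% in these data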
Each line names hits and unclear results; the compound was inactive in the other large screens. The sample as a whole holds a higher share of hits than the screen did.

CCC(Oc1nc2ccccc2nc1-c1ccccc1NC(C)=O)C(=O)c1ccccc1 (centres undefined)	none (no result: D1 mod)
COCCn1c(SCC(=O)Nc2ccc(Cl)cn2)nc2ccccc21	none (no result: D1 mod)
CC1CCCN(CC(O)CN)C1 (centres undefined)	none (no result: D1 mod)
O=C(Nc1nnc(-c2ccco2)s1)c1ccccc1	D1 mod -4.51 (no result: EphB4 ephrin blk)
Nc1nc(SCc2nc(-c3ccccc3)no2)[nH]c(=O)c1-c1ccccc1	none (no result: hDAT+cocaine, D1 mod)
CC(C)CC(=O)NC(NCC1CCCO1)C(Cl)(Cl)Cl (centres undefined)	none (no result: D1 mod)
COCCN1C(=O)N[C@@H](c2cccs2)C(C(C)=O)=C1C	none (no result: D1 mod, EphB4 ephrin blk)
CC(Oc1ccc(Cl)cc1Cl)c1nc(-c2ccc(NC(=O)c3ccccn3)cc2)no1 (centres undefined)	none (no result: D1 mod)
CCCCc1ccc(/C=C2\C(=O)c3ccccc3C(O)=C2C(=O)OCC)cc1	none (no result: D1 mod)
CN1CCN(C(=O)C(C(=O)c2ccc(F)cc2)n2ccccc2=O)CC1 (centres undefined)	none (no result: D1 mod)
COc1ccc(CNC(=O)C(c2ccc(C)o2)N(C(=O)c2csnn2)c2ccc(C(C)C)cc2)cc1 (centres undefined)	none (no result: D1 mod)
CN1C(=O)CC(N2CCN(C(=O)CN3CCCC3)CC2)C1=O (centres undefined)	D1 mod -2.7 (no result: EphB4 ephrin blk)
COc1ccc(C2=NOC(c3nnc(-c4ccccc4)o3)C2)cc1 (centres undefined)	none (no result: D1 mod, EphB4 ephrin blk)
CC(NC(=O)Cn1ccsc1=N)C12CC3CC(CC(C3)C1)C2 (centres undefined)	hDAT+cocaine -6.3
O=C(Nc1nncs1)C1COc2ccccc2O1 (centres undefined)	none
Cc1nn(C(C)C(=O)NCc2ccccc2Cl)c(=O)c2c1sc1ccccc12 (centres undefined)	none (no result: D1 mod)
C=CCn1c(SCC(=O)NCC2CCCO2)nc2scc(-c3ccco3)c2c1=O (centres undefined)	hDAT+cocaine 2.6
CC(C)(C)CC(=O)NC(=S)NCCc1ccccc1	none (no result: D1 mod)
O=C(O)CCSc1nc(C(F)(F)F)cc(=O)n1-c1ccccc1	none (no result: D1 mod)
CCCCCCC(=O)N1C/C=C\C(c2ccc(OC)cc2)N(Cc2ccc(F)cc2)C(=O)[C@H]1Cc1ccccc1 (some centres undefined)	none (no result: D1 mod, EphB4 ephrin blk)
Clc1cccc2sc(N3CCCC3)nc12	D1 mod -6.5
Cc1cc(C)cc(Nc2ncc3c(n2)CCCC3=O)c1	D1 mod -5.01
COc1ccc(CN2CCCC2C(=O)Nc2ccc(OC)c(OC)c2)cc1OC (centres undefined)	none
O=C1c2ccccc2S(=O)(=O)c2cc(N3CCc4ccccc4C3)ccc21	none (no result: D1 mod, EphB4 ephrin blk)
CC(C)CC(=O)NC(=S)NCCc1ccccc1	EphB4 ephrin blk 15.9 (no result: D1 mod)
O=C(/C=C/c1ccc(Cl)cc1Cl)NCc1ccncc1	hDAT+cocaine 2.3 (no result: D1 mod)
COc1ccc(Nc2nc(N3CCCC3)c3ccccc3n2)cc1	D1 mod -6.9 (no result: EphB4 ephrin blk)
O=C(Nc1cccnc1)C1COc2ccccc2O1 (centres undefined)	EphB4 ephrin blk 16.4 (no result: D1 mod)
Cc1ccc(CNc2nc(N)c([N+](=O)[O-])c(Nc3ccc(F)cc3)n2)cc1	hDAT+cocaine -11.2 (no result: D1 mod)
CCCCNC(=O)C1c2ccccc2C(=O)N(c2ccc(OC)cc2)C1c1ccc(OC)cc1 (centres undefined)	hDAT+cocaine -7.8 (no result: D1 mod)
CCn1c(SCCC(=O)O)nnc1-c1cccnc1	none (no result: D1 mod, EphB4 ephrin blk)
CN(C(=O)N1CCN(c2ccccn2)CC1)c1ccccc1	EphB4 ephrin blk 15 (no result: D1 mod)
Cc1cc(NCCN2CCCCC2)n2c(nc3ccccc32)c1C#N	none
CC(C)c1nc2oc3c(NCC4CCCO4)ncnc3c2c2c1COC(C)(C)C2 (centres undefined)	D1 mod 12.2
Cc1ccc(S(=O)(=O)N2CCN(Cc3nc4sc(C)c(C)c4c(=O)[nH]3)CC2)cc1	none (no result: D1 mod)
CN(C1=NC(=O)C(CC(=O)Nc2ccc(Br)cc2)S1)c1ccc(O)cc1 (centres undefined)	hDAT+cocaine -4, D1 mod -3.8
CC(c1ccccc1)N1C(=O)c2ccccc2C1O (centres undefined)	none (no result: D1 mod)
O=C(CSc1nnc(CNc2ccc(F)cc2)o1)N1c2ccccc2Sc2ccccc21	none (no result: D1 mod)
COc1ccc(Nc2ncc3c(n2)CC(c2ccccc2)CC3=O)cc1 (centres undefined)	D1 mod 9.8 (no result: EphB4 ephrin blk)
CN1CCN(C(=O)c2ccc(CN3CCOCC3)cc2)CC1	none
NCCCC[C@H]1CNC(=S)N1CCc1cccc(F)c1	none (no result: D1 mod, EphB4 ephrin blk)
N#Cc1nc(-c2ccco2)oc1N1CCN(C(c2ccccc2)c2ccccc2)CC1	none
CCCCCN=C(N)N/N=C/c1c[nH]c2ccc(OC)cc12	hDAT+cocaine 3.7 (no result: D1 mod, EphB4 ephrin blk)
CC1CCN(C(=O)c2ccc3c(c2)OCCO3)CC1	hDAT+cocaine 6.72
CCc1ccc(C(=O)N2CCN(c3ccc(F)cc3)CC2)s1	hDAT+cocaine 2
CCOc1ccccc1Oc1ccc(C(F)(F)F)cn1	D1 mod -4
CC(C)(C)c1ccc(OCCNC(=O)c2ncn[nH]2)cc1	none (no result: D1 mod)
CSCCC1NC(=O)N(CC(=O)Nc2cccc3ccccc23)C1=O (centres undefined)	none (no result: D1 mod)
CC(=O)Nc1sc2c(c1C(c1ccccc1Cl)N1CCN(CCO)CC1)CCCC2 (centres undefined)	none (no result: D1 mod, EphB4 ephrin blk)
Cc1cc(C)cc(-c2nnc(SCC(=O)NCc3cccs3)o2)c1	none
CCN1CCN(CCCNC(=O)C2c3ccccc3C(=O)N(C)C2c2ccc(OC)cc2)CC1 (centres undefined)	none
CC1Cc2ccccc2N1C(=O)Cn1c(=O)oc2cc(S(=O)(=O)N3CCCCC3)ccc21 (centres undefined)	none
COc1ccc2cc(CN(Cc3cccs3)Cc3nnnn3Cc3ccccc3)c(=O)[nH]c2c1	none (no result: D1 mod)
O=C(CCC1COc2ccccc2O1)Nc1cccnc1 (centres undefined)	none (no result: hDAT+cocaine)
CC1CN(C(=O)Nc2ccc3snnc3c2)c2ccccc21 (centres undefined)	hDAT+cocaine 2.64 (no result: EphB4 ephrin blk)
O=C(O)c1ccc(O)c(O)c1	none (no result: D1 mod, EphB4 ephrin blk)
COc1cc2c(cc1NC(=O)c1cccc([N+](=O)[O-])c1C)oc1ccccc12	none (no result: D1 mod)
CN(C)S(=O)(=O)c1cccc2nsnc12	hDAT+cocaine -2.04
Cc1nc2sc3c(NCc4ccco4)ncnc3c2c2c1COC(C)(C)C2	none (no result: D1 mod)
COc1ccc(S(=O)(=O)N2CCC(C(=O)N3CCCCC3)CC2)cc1Cl	none (no result: D1 mod)
CCOC(=O)CSc1nc2c(c(=O)[nH]c(=O)n2C)n1C/C=C(/C)Cl	none
CCC(C)N1C(=O)CCC1C(=O)O (centres undefined)	none (no result: D1 mod)
CCc1ccccc1NC(=O)c1ccc(CN2CCC(Cc3ccccc3)CC2)cc1	hDAT+cocaine -6.9 (no result: D1 mod)
Cc1cc(/C=C2\SC(=Nc3ccccc3)NC2=O)c(C)n1-c1ccc(S(N)(=O)=O)cc1	none (no result: D1 mod)
C=CCn1c2ccccc2c2nnc(SCCCn3c(=O)[nH]c4ccccc43)nc21	hDAT+cocaine 3.7
Cc1c(C(=O)Nc2ccc(Cl)cc2)c2ccccn2c1C(=O)c1ccccc1	hDAT+cocaine -9.53 (no result: D1 mod)
